Here are results for four compounds from PubChem BioAssay AID488794 (Sanford-Burnham Center for Chemical Genomics, 2010).

The structures appear in SMILES notation. About 550 (55%) of roughly 1,000 compounds were called active. So high a share suggests a set chosen from earlier hits. Only a sample is shown. Values without a mark were called inactive. Cut-off read from the data, not from the text of the source: active = inhibition above about 50%; inactive = the rest.

This assay in a line: yeast-expressed human NALP3 blockade, retest – luminescence, single concentration, confirmation (AID 488794). To be noted: yeast expressing human NALP3, luminescence read-out; at 10 µM; hits give high values.
Take `CCCCCCCCCCCCn1ccc(=N)cc1`: the inhibition (commonly the drop in the measured response relative to a control, in per cent) is 82.8% (active).

Turning to `O=C1/C(=C\c2ccc3c(c2)OCO3)N2CCC1CC2`, the inhibition is 35%.

Consider `Cc1cc2ccccn2c1C(C[N+](=O)[O-])c1c(F)cccc1Cl` (centres undefined), for which the inhibition was 23.2%.

`Cc1ccc(-c2nc3ccccc3c(=O)n2-c2ccc(Br)cn2)cc1`: the inhibition was 45.7%.
